molecular target: PUM1 PUF domain R4-TPG (Homo sapiens, UniProt Q14671 828-1176, N971T;H972P;Q975G); experiment: yeast three-hybrid, YBZ-1, SC-Leu-His + 0.5 mM 3-AT, 4 days; conditions: tags: N-Gal4 AD-HA kept; label: inside an RPR1-promoter hybrid RNA with tandem MS2 sites; ssRNA
In short: (§1)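 Pumilio-1 PUF domain libraries, randomized (NNK) at the three base-contacting residues of each repeat, were co-expressed with matching RNA elements from a centromeric plasmid in strain YBZ-1 (LexA–MS2 coat fusion, HIS3 reporter). Transformants were plated on SC-Leu (input) and SC-Leu-His + 0.5 mM 3-AT (selection) for four days, and repeat regions were PCR-amplified and Illumina-sequenced. The interaction score is the log2 change in variant frequency from input to selection, with pseudocount 1 where absent.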

PUM1 PUF domain R4-TPG, sequence (Q14671 828-1176 N971T/H972P/Q975G): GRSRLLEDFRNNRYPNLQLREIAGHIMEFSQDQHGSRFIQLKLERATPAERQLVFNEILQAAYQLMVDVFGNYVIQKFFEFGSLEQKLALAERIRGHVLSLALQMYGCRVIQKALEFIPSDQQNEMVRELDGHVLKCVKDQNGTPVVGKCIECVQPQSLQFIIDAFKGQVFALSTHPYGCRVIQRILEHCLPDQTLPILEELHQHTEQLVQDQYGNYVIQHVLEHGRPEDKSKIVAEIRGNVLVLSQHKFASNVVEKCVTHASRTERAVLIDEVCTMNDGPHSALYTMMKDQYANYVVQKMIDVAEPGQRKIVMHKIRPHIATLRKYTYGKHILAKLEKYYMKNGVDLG

Sequence	binding signal
GGCUAGAACUAGUGGAUCCCCCGGCGCCCGGCGGCUCGAGCCCGGGUAAGUGUAAAUAGUCUGCAUGCCGCCGGGCGCCAUGCCUGCAGGUCGACUCUAGAAAACAUG	3.31 log2 enrichment (interaction score)
GGCUAGAACUAGUGGAUCCCCCGGCGCCCGGCGGCUCGAGCCCGGGUAAGUGUAUAUAGUCUGCAUGCCGCCGGGCGCCAUGCCUGCAGGUCGACUCUAGAAAACAUG	4.15 log2 enrichment (interaction score)
GGCUAGAACUAGUGGAUCCCCCGGCGCCCGGCGGCUCGAGCCCGGGUAAGUGUACAUAGUCUGCAUGCCGCCGGGCGCCAUGCCUGCAGGUCGACUCUAGAAAACAUG	3.87 log2 enrichment (interaction score)

molecular target: PUM1 PUF domain R1-RCS (Homo sapiens, UniProt Q14671 828-1176, S863R;R864C;Q867S); experiment: as above; conditions: tags: N-Gal4 AD-HA kept; label: inside an RPR1-promoter hybrid RNA with tandem MS2 sites; ssRNA
Sequence (Q14671 828-1176 S863R/R864C/Q867S): as the sequence (Q14671 828-1176 N971T/H972P/Q975G) above, with S36R, R37C, Q40S, T144N, P145H, G148Q counted along it
In short: as §1

Sequence	binding signal
GGCUAGAACUAGUGGAUCCCCCGGCGCCCGGCGGCUCGAGCCCGGGUAAGUGUAAAUCGUCUGCAUGCCGCCGGGCGCCAUGCCUGCAGGUCGACUCUAGAAAACAUG	3.49 log2 enrichment (interaction score)
GGCUAGAACUAGUGGAUCCCCCGGCGCCCGGCGGCUCGAGCCCGGGUAAGUGUAAAUGGUCUGCAUGCCGCCGGGCGCCAUGCCUGCAGGUCGACUCUAGAAAACAUG	1.75 log2 enrichment (interaction score)
GGCUAGAACUAGUGGAUCCCCCGGCGCCCGGCGGCUCGAGCCCGGGUAAGUGUAAAUUGUCUGCAUGCCGCCGGGCGCCAUGCCUGCAGGUCGACUCUAGAAAACAUG	3.23 log2 enrichment (interaction score)

molecular target: PUM1 PUF domain R5-FRR (Homo sapiens, UniProt Q14671 828-1176, C1007F;Q1011R); experiment: as above; conditions: tags: N-Gal4 AD-HA kept; label: inside an RPR1-promoter hybrid RNA with tandem MS2 sites; ssRNA
Sequence (Q14671 828-1176 C1007F/Q1011R): as the sequence (Q14671 828-1176 N971T/H972P/Q975G) above, with T144N, P145H, G148Q, C180F, Q184R counted along it
In short: as §1

Sequence	binding signal
GGCUAGAACUAGUGGAUCCCCCGGCGCCCGGCGGCUCGAGCCCGGGUAAGUGUAAAUAGUCUGCAUGCCGCCGGGCGCCAUGCCUGCAGGUCGACUCUAGAAAACAUG	1.31 log2 enrichment (interaction score)
GGCUAGAACUAGUGGAUCCCCCGGCGCCCGGCGGCUCGAGCCCGGGUAAGUGUCAAUAGUCUGCAUGCCGCCGGGCGCCAUGCCUGCAGGUCGACUCUAGAAAACAUG	4.1 log2 enrichment (interaction score)
GGCUAGAACUAGUGGAUCCCCCGGCGCCCGGCGGCUCGAGCCCGGGUAAGUGUUAAUAGUCUGCAUGCCGCCGGGCGCCAUGCCUGCAGGUCGACUCUAGAAAACAUG	3.38 log2 enrichment (interaction score)

molecular target: PUM1 PUF domain R4-SPW (Homo sapiens, UniProt Q14671 828-1176, N971S;H972P;Q975W); experiment: as above; conditions: tags: N-Gal4 AD-HA kept; label: inside an RPR1-promoter hybrid RNA with tandem MS2 sites; ssRNA
Sequence (Q14671 828-1176 N971S/H972P/Q975W): as the sequence (Q14671 828-1176 N971T/H972P/Q975G) above, with T144S, G148W counted along it
In short: as §1

Sequence	binding signal
GGCUAGAACUAGUGGAUCCCCCGGCGCCCGGCGGCUCGAGCCCGGGUAAGUGUAAAUAGUCUGCAUGCCGCCGGGCGCCAUGCCUGCAGGUCGACUCUAGAAAACAUG	3.13 log2 enrichment (interaction score)
GGCUAGAACUAGUGGAUCCCCCGGCGCCCGGCGGCUCGAGCCCGGGUAAGUGUAUAUAGUCUGCAUGCCGCCGGGCGCCAUGCCUGCAGGUCGACUCUAGAAAACAUG	2.59 log2 enrichment (interaction score)
GGCUAGAACUAGUGGAUCCCCCGGCGCCCGGCGGCUCGAGCCCGGGUAAGUGUACAUAGUCUGCAUGCCGCCGGGCGCCAUGCCUGCAGGUCGACUCUAGAAAACAUG	0.34 log2 enrichment (interaction score)
